This passage reports DuctApe activity index results from the supplement of paper PMC9801561.
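Also: biolog PM4 phosphorus and sulfur plates, tetrazolium violet dye reduction read in the OmniLog every 15 min, kinetic curves scored by DuctApe, each plate run in triplicate.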

The first experiment concerns Escherichia coli Nissle 1917. Put plainly: DuctApe activity index of respiration/growth curve (0 no growth to 9 maximum) (index 0-9); higher = more growth / nutrient utilisation, active = 3 or more; extreme values may be limits of the assay. Conditions: nutrient role: sole nitrogen source (pyruvate carbon); incubation: 48 h, 37 °C.
`NCCCC[C@@H](N)C(=O)O` [D-Lysine]: the DuctApe activity index is 0.667 (inactive).

On to `CC(O)C(N)=O` (racemic) [DL-Lactamide], for which the DuctApe activity index was 0 (inactive).

For the compound `N[C@H](CCC(=O)O)C(=O)O` [D-Glutamic acid], the DuctApe activity index was 0.667 (inactive).

`NO` [Hydroxylamine]: the DuctApe activity index was 0 (inactive).

With `N[C@@H](Cc1c[nH]c2ccccc12)C(=O)O` [L-Tryptophan], the DuctApe activity index is 4.67 (active).

As for `NC(=O)NC(N)=O` [Biuret], the DuctApe activity index is 5 (active).

For the compound `O=c1[nH]c(=O)c2nc[nH]c2[nH]1` [Xanthine], the DuctApe activity index is 4 (active).

As for `NCCO` [Ethanolamine], the DuctApe activity index was 0 (inactive).

For `NCCCCN=C(N)N` [Agmatine], the DuctApe activity index is 0 (inactive).

Turning to `Nc1nc2[nH]cnc2c(=O)[nH]1` [Guanine], the DuctApe activity index is 0 (inactive).

Consider `NC(N)=O`, for which the DuctApe activity index is 0 (inactive).

The experiment is the same for the next values; noted with them: nutrient role: sole phosphorus source (pyruvate carbon); incubation: 48 h, 37 °C.
For the compound `O=c1ccn([C@@H]2O[C@H](CO)[C@@H](O)[C@H]2OP(=O)(O)O)c(=O)[nH]1` [Uridine 2`-Monophosphate], the DuctApe activity index was 7 (active).

For `N[C@@H](COP(=O)(O)O)C(=O)O` [O-Phospho-L-Serine], the DuctApe activity index is 8.67 (active).

As for `C[N+](C)(C)CCOP(=O)(O)O` [Phosphoryl Choline], the DuctApe activity index was 8.67 (active).

`Nc1ccn([C@@H]2O[C@H](CO)[C@@H](OP(=O)(O)O)[C@H]2O)c(=O)n1` [Cytidine 3`-Monophosphate]: the DuctApe activity index was 0 (inactive).

On to `O=c1ccn([C@@H]2O[C@H](CO)[C@@H](OP(=O)(O)O)[C@H]2O)c(=O)[nH]1` [Uridine 3`-Monophosphate], for which the DuctApe activity index is 8.67 (active).

On to `Nc1nc2c(ncn2[C@@H]2O[C@H](COP(=O)(O)O)[C@@H](O)[C@H]2O)c(=O)[nH]1` [Guanosine 5`-Monophosphate], for which the DuctApe activity index was 8.67 (active).

Take `O=C(O)CP(=O)(O)O` [Phosphono Acetic acid]: the DuctApe activity index was 1.33 (inactive).

`O=P(O)(O)CP(=O)(O)O` [Methylene Diphosphonic acid]: the DuctApe activity index is 0.667 (inactive).

For the compound `O=P(O)(O)O` [Phosphate], the DuctApe activity index is 9 (active).

The same experiment, now with this note: nutrient role: sole sulfur source (pyruvate carbon); incubation: 48 h, 37 °C.
Regarding `N[C@@H](CS(=O)(=O)O)C(=O)O` [L-Cysteic acid], the DuctApe activity index is 7 (active).

Regarding `O=S(=O)(O)CCO` [2-Hydroxyethane Sulfonic acid], the DuctApe activity index was 8 (active).

Take `N[C@@H](CSC[C@H](N)C(=O)O)C(=O)O` [Lanthionine]: the DuctApe activity index is 8 (active).

Consider `O=S(=O)(O)O` [Sulfate], for which the DuctApe activity index was 7.33 (active).
